Consider 30 compounds from PubChem BioAssay (NCATS).

Molecules are shown by their SMILES. Inconclusive results are not listed. The source made the active and inactive calls. Calls follow the shape of the dose curve; as a rule, active = well fitted cell-killing curve with a large enough effect; inconclusive = small, poorly fitted or top-dose-only effect, or effect the other way; inactive = no such curve, though single readings can be large or run the other way.
Potency is read from the fitted curve at half-maximal effect.

The first test is described as follows: Quantitative High-Throughput drug screen in 47 multiple myeloma cell lines against the NCATS MIPE library collection: ARD_JJKsccE7 cell viability assay (AID 1918929). As to conditions: ARD myeloma cell line viability, CellTiter-Glo, 48 h; series mostly up to 45.8 µM. A digest of the protocol: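 qHTS of the MIPE 4.0 collection: 500 myeloma cells/well, 48 h drug exposure at 37C in 5% CO2, then CellTiter-Glo for 5 min at room temperature before luminescence reading.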
In general terms: Cellular ATP, detected with luciferase, serves as a proxy for viable cell number.
Turning to `CC#C[C@]1(O)CC[C@H]2[C@@H]3CCC4=CC(=O)CCC4=C3[C@@H](c3ccc(N(C)C)cc3)C[C@@]21C`, the Potency was 2.64 µM (active).

As for `Cn1cnc2c1c(=O)[nH]c(=O)n2C`, the Potency was 7.43 µM (active).

Consider `CN(CCOc1ccc(NS(C)(=O)=O)cc1)CCc1ccc(NS(C)(=O)=O)cc1`, for which the Potency entry is “inactive”.

For `NC(=O)NO`, the Potency is 0.235 µM (active).

As to `Cc1ccc(-c2cc(C(F)(F)F)nn2-c2ccc(S(N)(=O)=O)cc2)cc1`, the Potency result was “inactive”.

In the case of `Nc1nc2c(ncn2COC(CO)CO)c(=O)[nH]1`, the Potency is 4.18 µM (active).

For `CN(C)CCCN1c2ccccc2CCc2ccc(Cl)cc21`, the Potency was 8.33 µM (active).

The next test in a line: Quantitative High-Throughput drug screen in 47 multiple myeloma cell lines against the NCATS MIPE library collection: Karpas620_DSMZ cell viability assay (AID 1918959). Also: nearly all actives have a fitted effect of over 30% in size. As to conditions: Karpas620 myeloma viability, CellTiter-Glo ATP luminescence, 48 h; series mostly up to 45.8 µM. A digest of the protocol: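 Luminescent ATP measurement with CellTiter-Glo gives viability, scaled between DMSO-only wells (100%) and media-only wells (0%). Cells, 500 per well, faced library compounds for 48 hours at 37C.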
Regarding `CN(C)CCOC(c1ccccc1)c1ccccc1`, the Potency result was “inactive”.

Take `O=C(Nc1ccc([N+](=O)[O-])cc1Cl)c1cc(Cl)ccc1O`: the Potency was 0.935 µM (active).

With `O=C1Cc2cc(CCN3CCN(c4nsc5ccccc45)CC3)c(Cl)cc2N1`, the Potency was 8.33 µM (active).

Regarding `CS(=O)(=O)Nc1ccc([N+](=O)[O-])cc1Oc1ccccc1`, the Potency entry is “inactive”.

Take `CS(=O)(=O)CCNCc1ccc(-c2ccc3ncnc(Nc4ccc(OCc5cccc(F)c5)c(Cl)c4)c3c2)o1`: the Potency is 18.7 µM (active).

Regarding `O=C(C1CCCCC1)N1CC(=O)N2CCc3ccccc3C2C1` (stereo not drawn), the Potency entry is “inactive”.

With `NC(=O)OCC(COC(N)=O)c1ccccc1`, the Potency result was “inactive”.

`CC1(C)O[C@H]2CC(=O)OC[C@]23[C@H]2CC[C@@]4(C)[C@H](c5ccoc5)OC(=O)[C@H]5O[C@]54[C@]2(C)C(=O)C[C@@H]13`: the Potency entry is “inactive”.

As for `Cn1c(=O)c2[nH]cnc2n(C)c1=O`, the Potency result was “inactive”.

Turning to `CC#C[C@]1(O)CC[C@H]2[C@@H]3CCC4=CC(=O)CCC4=C3[C@@H](c3ccc(N(C)C)cc3)C[C@@]21C`, the Potency is 0.662 µM (active).

On to `CN(C)CCCN1c2ccccc2CCc2ccc(Cl)cc21`, for which the Potency is 16.6 µM (active).

As for `COc1ccccc1N1CCN(CC(O)COc2cccc3ccccc23)CC1` (stereo not drawn), the Potency result was “inactive”.

A further test is described as follows: Quantitative High-Throughput drug screen in 47 multiple myeloma cell lines against the NCATS MIPE library collection: KMM1_JCRB cell viability assay (AID 1918960). Also: nearly all actives have a fitted effect of over 30% in size. As to conditions: KMM1 myeloma viability, CellTiter-Glo ATP luminescence, 48 h; series mostly up to 45.8 µM. Summed up: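 ATP readout (CellTiter-Glo), 48 h drug incubation, 37 °C/5% CO2, 500 cells per well; normalisation to DMSO (100%) and media-only (0%) controls.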
For `CN(C)CCOC(c1ccccc1)c1ccccc1`, the Potency entry is “inactive”.

Consider `CN1C2CCC1CC(OC(=O)C(CO)c1ccccc1)C2` (stereo not drawn), for which the Potency entry was “inactive”.

In the case of `CCN1CCCC1CNC(=O)c1cc(S(=O)(=O)CC)c(N)cc1OC` (stereo not drawn), the Potency entry was “inactive”.

Consider `O=C(Nc1ccc([N+](=O)[O-])cc1Cl)c1cc(Cl)ccc1O`, for which the Potency is 0.235 µM (active).

On to `CC[C@@]1(O)C(=O)OCc2c1cc1n(c2=O)Cc2cc3c(CN(C)C)c(O)ccc3nc2-1`, for which the Potency is 1.32 µM (active).

Take `CS(=O)(=O)Nc1ccc([N+](=O)[O-])cc1Oc1ccccc1`: the Potency result is “inactive”.

For `Cc1cc(C(C)(C)C)c(O)c(C)c1CC1=NCCN1`, the Potency entry is “inactive”.

With `CS(=O)(=O)CCNCc1ccc(-c2ccc3ncnc(Nc4ccc(OCc5cccc(F)c5)c(Cl)c4)c3c2)o1`, the Potency is 13.2 µM (active).

Take `NCCS(=O)(=O)O`: the Potency result was “inactive”.

For `O=C1c2c(O)ccc(O)c2C(=O)c2c(NCCNCCO)ccc(NCCNCCO)c21`, the Potency is 4.18 µM (active).

On to `O=C(C1CCCCC1)N1CC(=O)N2CCc3ccccc3C2C1` (stereo not drawn), for which the Potency result was “inactive”.

As to `NC(=O)OCC(COC(N)=O)c1ccccc1`, the Potency entry was “inactive”.

As for `CC(C)C(=O)Nc1ccc([N+](=O)[O-])c(C(F)(F)F)c1`, the Potency was 18.7 µM (active).

As to `CC1(C)O[C@H]2CC(=O)OC[C@]23[C@H]2CC[C@@]4(C)[C@H](c5ccoc5)OC(=O)[C@H]5O[C@]54[C@]2(C)C(=O)C[C@@H]13`, the Potency result is “inactive”.

On to `Cn1c(=O)c2[nH]cnc2n(C)c1=O`, for which the Potency result is “inactive”.

For `CN1CCN(CCCN2c3ccccc3Sc3ccc(Cl)cc32)CC1`, the Potency is 16.6 µM (active).

Turning to `Clc1ccc2c(c1)C(N1CCNCC1)=Nc1ccccc1O2`, the Potency result is “inactive”.

Consider `CC#C[C@]1(O)CC[C@H]2[C@@H]3CCC4=CC(=O)CCC4=C3[C@@H](c3ccc(N(C)C)cc3)C[C@@]21C`, for which the Potency is 1.05 µM (active).

Consider `Cn1cnc2c1c(=O)[nH]c(=O)n2C`, for which the Potency was 7.43 µM (active).

Consider `O=C(c1ccc(F)cc1)C1CCN(CCn2c(=O)[nH]c3ccccc3c2=O)CC1`, for which the Potency result is “inactive”.

For `CN(CCOc1ccc(NS(C)(=O)=O)cc1)CCc1ccc(NS(C)(=O)=O)cc1`, the Potency result is “inactive”.

Take `NC(=O)NO`: the Potency is 0.235 µM (active).

Turning to `CNCCCC12CCC(c3ccccc31)c1ccccc12`, the Potency was 20.9 µM (active).

Turning to `Cc1ccc(-c2cc(C(F)(F)F)nn2-c2ccc(S(N)(=O)=O)cc2)cc1`, the Potency entry is “inactive”.

For `Nc1nc2c(ncn2COC(CO)CO)c(=O)[nH]1`, the Potency was 6.62 µM (active).

For `CN(C)CCCN1c2ccccc2CCc2ccc(Cl)cc21`, the Potency was 11.8 µM (active).

`COc1ccccc1N1CCN(CC(O)COc2cccc3ccccc23)CC1` (stereo not drawn): the Potency result is “inactive”.

Another test can be described thus: Quantitative High-Throughput drug screen in 47 multiple myeloma cell lines against the NCATS MIPE library collection: Karpas417_ECACC cell viability assay (AID 1918961). As to conditions: Karpas417 myeloma viability, CellTiter-Glo ATP luminescence, 48 h; viability (% of DMSO): at 45.8 µM (top of the series). Summed up: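 Steps: seed 500 cells per well; pin-transfer MIPE 4.0 library; incubate 48 h at 37C, 5% CO2, humidified; add CellTiter-Glo, 5 min room temperature; read luminescence.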
Turning to `O=C(Nc1ccc([N+](=O)[O-])cc1Cl)c1cc(Cl)ccc1O`, the Potency was 0.59 µM (active).

`CC[C@@]1(O)C(=O)OCc2c1cc1n(c2=O)Cc2cc3c(CN(C)C)c(O)ccc3nc2-1`: the Potency was 0.743 µM (active).

For the compound `CS(=O)(=O)CCNCc1ccc(-c2ccc3ncnc(Nc4ccc(OCc5cccc(F)c5)c(Cl)c4)c3c2)o1`, the Potency was 6.62 µM (active).

Consider `O=C1c2c(O)ccc(O)c2C(=O)c2c(NCCNCCO)ccc(NCCNCCO)c21`, for which the Potency is 16.6 µM (active).

For `CCOC(=O)Nc1ccc(NCc2ccc(F)cc2)nc1N`, the Potency result was “inactive”.

Turning to `CN1CCC(=C2c3ccccc3CC(=O)c3sccc32)CC1`, the Potency result was “inactive”.

Turning to `CN1CCN(CCCN2c3ccccc3Sc3ccc(Cl)cc32)CC1`, the Potency is 0.132 µM (active).

Consider `CC#C[C@]1(O)CC[C@H]2[C@@H]3CCC4=CC(=O)CCC4=C3[C@@H](c3ccc(N(C)C)cc3)C[C@@]21C`, for which the Potency is 0.526 µM (active).

Consider `Cn1cnc2c1c(=O)[nH]c(=O)n2C`, for which the Potency was 9.35 µM (active).

With `CN(CCOc1ccc(NS(C)(=O)=O)cc1)CCc1ccc(NS(C)(=O)=O)cc1`, the Potency entry is “inactive”.

Turning to `NC(=O)NO`, the Potency was 1.48 µM (active).

For the compound `Nc1nc2c(ncn2COC(CO)CO)c(=O)[nH]1`, the Potency is 11.8 µM (active).
